Reference: the supplement of paper PMC13380429

system: Vero E6 infected with SARS-CoV-2; assay: SARS-CoV-2 infection rate relative to infected DMSO; higher = more infection, active = 60 or less; details: 24 h

Question: How did the SARS-CoV-2 infection rate turn out when `CC[C@H]1CN2CC[C@H]1C[C@@H]2[C@@H](O)c1ccnc2ccc(OC)cc12` [hydroquinidine] (10 µM) was run?
Answer: The SARS-CoV-2 infection rate was 90% (inactive).

Question: Which SARS-CoV-2 infection rate does the source give for `COc1cc(Br)c(S(=O)(=O)Nc2ccc(Cl)c(O[C@@H]3CCN(C)C3)c2)cc1OC` (10 µM) here?
Answer: Its SARS-CoV-2 infection rate is 102% (inactive).

Question: Which SARS-CoV-2 infection rate does the source give for `NC(=O)CCCCn1ccc(/N=C(\N)NCC(F)(F)F)n1` (10 µM) here?
Answer: Its SARS-CoV-2 infection rate is 100% (inactive).

Question: Which SARS-CoV-2 infection rate does the source give for `O=C(O)c1ccccc1Nc1cc(Cl)ccc1C(=O)O` [lobenzarit] (10 µM) here?
Answer: The SARS-CoV-2 infection rate was 113% (inactive).

Question: Which SARS-CoV-2 infection rate does the source give for `O=C(NC(=O)c1c(F)cccc1F)Nc1cc(Cl)c(OC(F)(F)C(F)C(F)(F)F)cc1Cl` (configuration not stated) [lufenuron] (10 µM) here?
Answer: The SARS-CoV-2 infection rate was 111% (inactive).

Question: With `O=C(CCCCCCCn1cc(-c2cccnc2)nn1)Nc1ccccc1-c1ccccc1` (0.833333 µM) as the molecule, how does the SARS-CoV-2 infection rate read?
Answer: Its SARS-CoV-2 infection rate is 114% (inactive).

Question: For `COc1ccccc1NC(=O)OCC1CCN(C(=O)OC(C)(C)C)CC1` (10 µM), which SARS-CoV-2 infection rate is on record?
Answer: Its SARS-CoV-2 infection rate is 97% (inactive).

Question: Which SARS-CoV-2 infection rate does the source give for `C[C@]12N[C@H](Cc3ccccc31)c1ccccc12` [dizocilpine-(-)] (10 µM) here?
Answer: Its SARS-CoV-2 infection rate is 106% (inactive).

Question: With `COc1ccccc1OC(=O)c1ccccc1OC(C)=O` [guacetisal] (10 µM) as the molecule, how does the SARS-CoV-2 infection rate read?
Answer: The SARS-CoV-2 infection rate was 101% (inactive).

Question: With `COc1ccc(C(=O)c2c(C)n(CCN3CCOCC3)c3ccccc23)cc1` [pravadoline] (10 µM) as the molecule, how does the SARS-CoV-2 infection rate read?
Answer: Its SARS-CoV-2 infection rate is 106% (inactive).

Question: How did the SARS-CoV-2 infection rate turn out when `NCC(=O)O` (10 µM) was run?
Answer: The SARS-CoV-2 infection rate was 104% (inactive).

Question: With `O=C(CC1NCCCC1O)Cn1cnc2cc(Br)c(Cl)cc2c1=O` (configuration not stated) [halofuginone] (0.833333 µM) as the molecule, how does the SARS-CoV-2 infection rate read?
Answer: Its SARS-CoV-2 infection rate is 99.5% (inactive).

Question: For `Clc1cccc(Cl)c1CSc1nnc(-c2cnccn2)s1` [yoda-1] (10 µM), which SARS-CoV-2 infection rate is on record?
Answer: Its SARS-CoV-2 infection rate is 89% (inactive).

Question: For `CCN(CC)CCCCC1CCN(CC(=O)N2c3ccccc3C(=O)Nc3cccnc32)CC1` (10 µM), which SARS-CoV-2 infection rate is on record?
Answer: Its SARS-CoV-2 infection rate is 108% (inactive).

Question: How did the SARS-CoV-2 infection rate turn out when `O=C1CCC[C@@H]2[C@H]3CCC[N+]4([O-])CCC[C@@H](CN12)[C@@H]34` (some centres not stated) [oxymatrine] (10 µM) was run?
Answer: Its SARS-CoV-2 infection rate is 100% (inactive).

Question: `N#Cc1cnc2cnc(NCc3cccnc3)cc2c1Nc1ccc(F)c(Cl)c1` (10 µM) was tested. Which SARS-CoV-2 infection rate did it give?
Answer: The SARS-CoV-2 infection rate was 102% (inactive).

Question: With `Cc1ncc(CO)c(/C=N/NC(=O)c2ccncc2)c1O` [pyridoxal-isonicotinoyl-hydrazone] (10 µM) as the molecule, how does the SARS-CoV-2 infection rate read?
Answer: The SARS-CoV-2 infection rate was 100% (inactive).

Question: For `CC(C)(C)C(=O)NCCCC(=O)O` [pivagabine] (10 µM), which SARS-CoV-2 infection rate is on record?
Answer: The SARS-CoV-2 infection rate was 105% (inactive).

Question: How did the SARS-CoV-2 infection rate turn out when `Cc1nc2c(O)cccc2c(=O)[nH]1` (10 µM) was run?
Answer: The SARS-CoV-2 infection rate was 114% (inactive).

Question: With `O=C1Nc2ccc(Cl)cc2[C@@](C#CC2CC2)(C(F)(F)F)O1` [efavirenz] (10 µM) as the molecule, how does the SARS-CoV-2 infection rate read?
Answer: The SARS-CoV-2 infection rate was 108% (inactive).

Question: For `CCCCC[C@H](O)/C=C/[C@H]1[C@H](O)CC(=O)[C@@H]1C/C=C\CCCC(=O)O` [dinoprostone] (10 µM), which SARS-CoV-2 infection rate is on record?
Answer: The SARS-CoV-2 infection rate was 95.5% (inactive).

Question: How did the SARS-CoV-2 infection rate turn out when `Cc1cnc(C(=O)O)c[n+]1[O-]` [acipimox] (10 µM) was run?
Answer: Its SARS-CoV-2 infection rate is 108% (inactive).

Question: How did the SARS-CoV-2 infection rate turn out when `CC[C@@H](c1ccc(F)c(F)c1)n1c(C(=O)OC)c(-c2ccno2)[nH]c1=S` (10 µM) was run?
Answer: The SARS-CoV-2 infection rate was 93.5% (inactive).

Question: With `O=C1NCN(c2ccccc2)C12CCN(CCCC(c1ccc(F)cc1)c1ccc(F)cc1)CC2` [fluspirilene] (10 µM) as the molecule, how does the SARS-CoV-2 infection rate read?
Answer: Its SARS-CoV-2 infection rate is 113% (inactive).

Question: `CN1[C@@H]2C[C@@H](OC(=O)[C@H](CO)c3ccccc3)C[C@H]1[C@@H]1O[C@@H]12` (10 µM) was tested. Which SARS-CoV-2 infection rate did it give?
Answer: The SARS-CoV-2 infection rate was 97.5% (inactive).

Question: `Cc1ccc(-n2nc(C(C)(C)C)cc2NC(=O)Nc2ccc(OCCN3CCOCC3)c3ccccc23)cc1` [doramapimod] (10 µM) was tested. Which SARS-CoV-2 infection rate did it give?
Answer: The SARS-CoV-2 infection rate was 86% (inactive).

Question: Which SARS-CoV-2 infection rate does the source give for `CCOC(=O)c1ncc2[nH]c3cccc(OC(C)C)c3c2c1C` (10 µM) here?
Answer: Its SARS-CoV-2 infection rate is 88.5% (inactive).

Question: `CN[C@H](CC(C)C)C(=O)N[C@H]1C(=O)N[C@@H](CC(N)=O)C(=O)N[C@H]2C(=O)N[C@H]3C(=O)N[C@H](C(=O)N[C@H](C(=O)O)c4cc(O)cc(O)c4-c4cc3ccc4O)[C@H](O)c3ccc(c(Cl)c3)Oc3cc2cc(c3O[C@@H]2O[C@H](CO)[C@@H](O)[C@H](O)[C@H]2O[C@H]2C[C@](C)(N)[C@H](O)[C@H](C)O2)Oc2ccc(cc2Cl)[C@H]1O` (10 µM) was tested. Which SARS-CoV-2 infection rate did it give?
Answer: Its SARS-CoV-2 infection rate is 104% (inactive).

Question: Which SARS-CoV-2 infection rate does the source give for `COC(=O)N1CC[C@@H]2[C@H]1CCC[C@@]2(O)C#Cc1cccc(C)c1` [mavoglurant] (10 µM) here?
Answer: Its SARS-CoV-2 infection rate is 112% (inactive).

Question: How did the SARS-CoV-2 infection rate turn out when `CN1CCC(Nc2ncc3ncnc(Nc4ccc(F)c(Cl)c4)c3n2)CC1` (10 µM) was run?
Answer: The SARS-CoV-2 infection rate was 114% (inactive).

Question: For `CCc1nc(-c2cccc(C)c2)c(-c2ccnc(NC(=O)c3ccccc3)c2)s1` (10 µM), which SARS-CoV-2 infection rate is on record?
Answer: Its SARS-CoV-2 infection rate is 104% (inactive).

Question: Which SARS-CoV-2 infection rate does the source give for `NC(=O)c1nc(F)cnc1O` [favipiravir] (10 µM) here?
Answer: The SARS-CoV-2 infection rate was 104% (inactive).
